A short description of experiment [1]: stimulators of insulin release from INS-1E, primary screen, cell-based, 5 mM glucose, NPC library (AID 1117329). The following applies: rat INS-1E insulin secretion, at 10 µM, stronger effect = higher value.
The nature of experiment [2]: growth inhibition of GSK3B-pretreated HCT116 cells – cell-based, CellTiter-Glo, 0.2 to 20 µM (AID 1117336;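 active = compounds lowering colon cancer cell viability after pretreatment blocking the GSK3B kinase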). The conditions noted are these: HCT116 viability after GSK3B inhibitor, at 20 µM, stronger effect = higher value. For orientation: Cellular ATP, detected with luciferase, serves as a proxy for viable cell number.
The nature of experiment [3]: inhibition of endothelial tube formation, primary screen, imaging, VEGF stimulated, CD31 staining, tube area, NPC library (AID 1117340;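 active = compound that reduces growth-factor-driven endothelial tube area in a mixed cell culture, no cutoff stated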). The conditions noted are these: VEGF-stimulated ADSC/ECFC co-culture, at 10 µM, stronger effect = higher value.
Experiment [4] can be described thus: glucagon-like peptide 1 release enhancers, primary assay, NCI-H716 cell line, NPC library (AID 1117341;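 active = compound raises GLP1 secretion from the human gut endocrine cells, with no numeric limit stated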). The conditions noted are these: NCI-H716 cells, at 10 µM, stronger effect = higher value.
Experiment [5] is described as follows: HCT116 colon cancer cell growth inhibition, primary screen, CellTiter-Glo luminescence, NPC library (AID 1117342;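 active = compounds that lower survival of HCT116 colon cancer cells in the luminescence readout, no numeric limit stated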). The following applies: at 20 µM (top of the series).
The nature of experiment [6]: CellTiter-Glo luminescent readout of SW480 viability loss, NPC library primary (AID 1117343;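 active = compounds that lower viability of the colon cancer cells in the luminescence readout, with no numeric limit stated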). The conditions noted are these: CellTiter-Glo luminescence; at 20 µM (top of the series).
Experiment [7] can be described thus: decreased DLD-1 cellular survival, CellTiter-Glo luminescent readout, NPC compound collection, primary HTS (AID 1117346;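 active = compounds that lower survival of DLD-1 colon cancer cells in the luminescence readout, no cutoff given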). The following applies: DLD-1 viability, CellTiter-Glo luminescence; at 20 µM (top of the series).
Experiment [8] deals with 6-phosphogluconate dehydrogenase, decarboxylating (Homo sapiens) (UniProt P52209). Briefly: 6PGD enzyme inhibitors, primary screen, biochemical, human, recombinant enzyme, NADPH absorbance (AID 1159550;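 active = at least 20% inhibition of 6-phosphogluconate dehydrogenase activity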). The conditions noted are these: recombinant 6PGD, NADPH absorbance 341 nm; at 10 µM; stronger effect = higher value.
Experiment [9] in a line: differential killing of epithelial or mesenchymal cells, primary screen, imaging, PC-3E GFP, TEM4-18 mCherry, co-culture (AID 1345086;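 active = compounds killing one labelled cell type while sparing the other, by normalised counts and ratio limits, not self-fluorescent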;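 as to all read-outs here: cells exposed to compound for 72 h before imaging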;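 as to red/green cell ratio (normalised): normalised mesenchymal count divided by normalised epithelial count so high means epithelial killing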). The conditions noted are these: imaging cell counts, at 1 µM; for red/green cell ratio (normalised): actives lie on both sides, counts scaled to control wells, 1 = unselective.
Setting [10] is: measured here: epithelial PC-3E GFP cell survival.
Setting [11] is: measured here: mesenchymal TEM4-18 mCherry cell survival.

The source of these data is PubChem BioAssay.

Calls of active or inactive are those of the source.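 The calls were made as follows, unless noted: active = compound raises insulin release from rat beta cells at 5 mM glucose, no numeric limit stated; inactive = the rest.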

Sequence of 6-phosphogluconate dehydrogenase, decarboxylating (Homo sapiens) (P52209 whole entry, looked up): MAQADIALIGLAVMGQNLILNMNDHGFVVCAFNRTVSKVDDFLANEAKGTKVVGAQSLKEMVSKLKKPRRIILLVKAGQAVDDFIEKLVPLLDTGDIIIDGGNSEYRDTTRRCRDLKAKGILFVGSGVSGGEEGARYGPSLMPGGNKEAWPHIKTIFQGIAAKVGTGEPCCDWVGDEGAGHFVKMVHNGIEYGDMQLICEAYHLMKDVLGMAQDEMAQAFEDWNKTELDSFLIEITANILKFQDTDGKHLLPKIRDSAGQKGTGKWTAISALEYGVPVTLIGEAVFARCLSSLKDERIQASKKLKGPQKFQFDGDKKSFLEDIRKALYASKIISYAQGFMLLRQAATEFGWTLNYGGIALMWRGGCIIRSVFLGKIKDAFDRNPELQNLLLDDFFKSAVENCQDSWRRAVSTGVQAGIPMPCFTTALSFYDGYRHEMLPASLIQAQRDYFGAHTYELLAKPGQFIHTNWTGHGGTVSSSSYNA

Usually inhibition stands for the drop in the measured response relative to a control, in per cent. Take `Nc1ccc(C(=O)O)c(O)c1`: in experiment [1], the insulin secretion stimulation is 0.1% (inactive). In experiment [2], the viability decrease was -46.6% (inactive). Moreover, the tube area decrease in experiment [3] is 15.9% (inactive). In experiment [4], the GLP1 secretion stimulation was -6% (inactive). Also, in experiment [5], the inhibition of viability was -12.6% (inactive). Further, the viability decrease (inhibition) in experiment [6] is 12.5% (inactive); in [7] it was -27.1% (inactive). Also, the inhibition in [8] is 6.71% (inactive). Further, the red/green cell ratio (normalised) in [9] was 0.88 (inactive). The normalised cell number in [9] (setting [10]) was 1.36; in experiment [9] (setting [11]) it was 1.19.
As for `CN(C)CCC(c1ccccc1)c1ccccn1` (centres undefined), the insulin secretion stimulation in [1] was 1.3% (inactive). The viability decrease in [2] was -40.9% (inactive). For the same compound, the tube area decrease in experiment [3] was 1.9% (inactive). Besides, the GLP1 secretion stimulation in experiment [4] is 1.5% (inactive). For the same compound, the inhibition of viability in [5] is 3.55% (inactive). Besides, the viability decrease (inhibition) in experiment [6] is 12.1% (inactive); in experiment [7], -7.2% (inactive). For the same compound, in [8], the inhibition is -0.335% (inactive). For the same compound, the red/green cell ratio (normalised) in [9] is 1.11 (inactive). Also, the normalised cell number was found to be 0.86 in experiment [9] (setting [10]) and 0.95 in [9] (setting [11]).
Turning to `CC(=O)Nc1ccc(S(=O)(=O)Nc2ccc([N+](=O)[O-])cc2)cc1`, the insulin secretion stimulation in [1] is -0.2% (inactive). The viability decrease in experiment [2] was 9.9% (inactive). The tube area decrease in [3] was 18.2% (inactive). For the same compound, in experiment [4], the GLP1 secretion stimulation is 3.6% (inactive). Also, the inhibition of viability in experiment [5] was -1.57% (inactive). For the same compound, the viability decrease (inhibition) in experiment [6] is 11.5% (inactive); in experiment [7] it was -3.8% (inactive). Besides, the inhibition in experiment [8] is 0.544% (inactive). Also, the red/green cell ratio (normalised) in experiment [9] is 0.81 (inactive). Further, the results for the normalised cell number in experiment [9] (setting [10]) and in experiment [9] (setting [11]) were 1.34 and 1.08, respectively.
On to `CCCCOc1cc(C(=O)NCCN(CC)CC)c2ccccc2n1`, for which the insulin secretion stimulation in experiment [1] is 1.6% (inactive). Further, in experiment [2], the viability decrease was -47.5% (inactive). In experiment [3], the tube area decrease is 3.5% (inactive). In addition, in experiment [4], the GLP1 secretion stimulation was 7.7% (inactive). Also, the inhibition of viability in experiment [5] is 45.3% (inactive). In addition, the values for the viability decrease (inhibition) in experiment [6] and in experiment [7] were 49.2% (inactive) and 29.5% (inactive), respectively. Further, in experiment [8], the inhibition was -0.88% (inactive). Further, the red/green cell ratio (normalised) in [9] is 0.94 (inactive). Also, the values for the normalised cell number in experiment [9] (setting [10]) and in experiment [9] (setting [11]) were 1.33 and 1.25, respectively.
In the case of `CC1(C)S[C@@H]2[C@H](NC(=O)[C@H](N)c3ccccc3)C(=O)N2[C@H]1C(=O)O`, the insulin secretion stimulation in [1] was -0.2% (inactive). In experiment [2], the viability decrease is -19% (inactive). Moreover, the tube area decrease in [3] was 16.3% (inactive). Also, in experiment [4], the GLP1 secretion stimulation is 1.2% (inactive). The inhibition of viability in experiment [5] was -2.8% (inactive). In addition, the viability decrease (inhibition) in experiment [6] was -8.7% (inactive); in experiment [7], -9.6% (inactive). Moreover, the inhibition in experiment [8] was 9.14% (inactive). Moreover, the red/green cell ratio (normalised) in [9] is 0.91 (inactive). The normalised cell number turned out to be 1.22 in [9] (setting [10]) and 1.12 in experiment [9] (setting [11]).
On to `O=c1cc[nH]c(=S)[nH]1`, for which the insulin secretion stimulation in [1] is -0.7% (inactive). Further, the viability decrease in [2] is -5.7% (inactive). In addition, the tube area decrease in [3] is 11.6% (inactive). Besides, in experiment [4], the GLP1 secretion stimulation was -6.9% (inactive). The inhibition of viability in [5] is 1.83% (inactive). The viability decrease (inhibition) in [6] was -9.6% (inactive); in experiment [7] it was -8.5% (inactive). In [8], the inhibition is 13.5% (inactive). The red/green cell ratio (normalised) in experiment [9] is 0.81 (inactive). Further, the normalised cell number in [9] (setting [10]) amounted to 1.32; in [9] (setting [11]), 1.07.
With `O=C1c2ccccc2C(=O)C1c1ccccc1`, the insulin secretion stimulation in [1] was -1.2% (inactive). Also, the viability decrease in experiment [2] was -5.45% (inactive). In addition, the tube area decrease in [3] is -11% (inactive). The GLP1 secretion stimulation in experiment [4] was 2.1% (inactive). In addition, in experiment [5], the inhibition of viability was -1% (inactive). Besides, the viability decrease (inhibition) in experiment [6] is 1.3% (inactive); in [7], -4.85% (inactive). Besides, the inhibition in [8] is 8.94% (inactive). Besides, the red/green cell ratio (normalised) in experiment [9] is 1.05 (inactive). For the same compound, the normalised cell number was determined as 1.09 in experiment [9] (setting [10]) and 1.15 in experiment [9] (setting [11]).
For the compound `CCN(CC)CCOC(=O)C(Cc1cccc2ccccc12)CC1CCCO1` (centres undefined), in experiment [1], the insulin secretion stimulation is 7.9% (inactive). Further, the viability decrease in experiment [2] is -120% (inactive). Further, the tube area decrease in experiment [3] was -1.6% (inactive). The GLP1 secretion stimulation in experiment [4] is 8.3% (active). In addition, in experiment [5], the inhibition of viability is 26.1% (inactive). In addition, the results for the viability decrease (inhibition) in [6] and in experiment [7] were 37.7% (inactive) and 2.6% (inactive), respectively. For the same compound, in [8], the inhibition is -4.35% (inactive). Further, the red/green cell ratio (normalised) in [9] was 1.07 (inactive). Moreover, the normalised cell number in experiment [9] (setting [10]) amounted to 0.99; in experiment [9] (setting [11]) it was 1.06.
Turning to `COc1ccc(C(=O)c2ccccc2O)c(O)c1`, in experiment [1], the insulin secretion stimulation was -0.5% (inactive). In addition, the viability decrease in experiment [2] is -1.1% (inactive). For the same compound, the tube area decrease in [3] is 1.6% (inactive). For the same compound, the GLP1 secretion stimulation in experiment [4] is -1.5% (inactive). Moreover, the inhibition of viability in [5] was -9.15% (inactive). In addition, the viability decrease (inhibition) in experiment [6] is 1.6% (inactive); in experiment [7], -1.5% (inactive). For the same compound, the inhibition in experiment [8] was 11.7% (inactive). Besides, the red/green cell ratio (normalised) in experiment [9] was 1.27 (inactive). Moreover, the normalised cell number was found to be 1.28 in experiment [9] (setting [10]) and 1.63 in [9] (setting [11]).
For the compound `CC(CN(C)C)CN1c2ccccc2CCc2ccccc21` (centres undefined), the insulin secretion stimulation in experiment [1] is 2.4% (inactive). The viability decrease in experiment [2] was -139% (inactive). In addition, the tube area decrease in experiment [3] was 13.4% (inactive). The GLP1 secretion stimulation in experiment [4] is 4.5% (inactive). Moreover, the inhibition of viability in experiment [5] is 55.4% (active). In addition, the viability decrease (inhibition) in experiment [6] was 136% (active); in experiment [7], 1.5% (inactive). Besides, the inhibition in [8] was 13.6% (inactive). In [9], the red/green cell ratio (normalised) is 1.03 (inactive). Further, the normalised cell number in experiment [9] (setting [10]) came to 1.32; in experiment [9] (setting [11]), 1.36.
In the case of `Cc1cc(N)c2ccccc2[n+]1CCCCCCCCCC[n+]1c(C)cc(N)c2ccccc21`, the insulin secretion stimulation in experiment [1] is -0.4% (inactive). Further, the viability decrease in experiment [2] was 85.5% (active). In addition, the tube area decrease in experiment [3] is 106% (active). The GLP1 secretion stimulation in experiment [4] was -0.6% (inactive). Also, the inhibition of viability in experiment [5] is 74.9% (active). Moreover, the viability decrease (inhibition) in experiment [6] was 83% (active); in experiment [7], 85.1% (active). Also, the inhibition in experiment [8] was 4.29% (inactive). Besides, the red/green cell ratio (normalised) in experiment [9] was 0.87 (inactive). Besides, the normalised cell number in experiment [9] (setting [10]) was 1.15; in [9] (setting [11]) it was 1.
For the compound `COc1cc2c3cc1Oc1cc(ccc1O)C[C@@H]1c4c(cc(OC)c(O)c4Oc4ccc(cc4)C[C@@H]3N(C)CC2)CC[N+]1(C)C`, the insulin secretion stimulation in experiment [1] was -0.3% (inactive). The viability decrease in [2] was -3% (inactive). The tube area decrease in [3] was 13.9% (inactive). In [4], the GLP1 secretion stimulation was -1.7% (inactive). Besides, the inhibition of viability in experiment [5] was -1.93% (inactive). Moreover, the results for the viability decrease (inhibition) in [6] and in [7] were 5.3% (inactive) and -2.9% (inactive), respectively. Further, the inhibition in experiment [8] was 0.384% (inactive). In experiment [9], the red/green cell ratio (normalised) was 0.97 (inactive). In addition, the figures for the normalised cell number in [9] (setting [10]) and in experiment [9] (setting [11]) were 1.08 and 1.05, respectively.
Turning to `C=Cc1c(C)c2cc3[nH]c(cc4nc(cc5nc(cc1[nH]2)C(C)=C5CCC(=O)O)C(CCC(=O)O)=C4C)c(C)c3C=C`, the insulin secretion stimulation in [1] is -1.6% (inactive). Besides, in [2], the viability decrease was 37.8% (inactive). Moreover, the tube area decrease in experiment [3] is -597% (inactive). In addition, in experiment [4], the GLP1 secretion stimulation is 117% (active). The inhibition of viability in [5] was 73.5% (active). Also, the results for the viability decrease (inhibition) in experiment [6] and in experiment [7] were 120% (active) and 93% (active), respectively. Also, the inhibition in experiment [8] is 16.8% (inactive). Further, the red/green cell ratio (normalised) in experiment [9] is 1.18 (inactive). Besides, the results for the normalised cell number in experiment [9] (setting [10]) and in experiment [9] (setting [11]) were 0.8 and 0.95, respectively.
As for `Cc1ccc2c(Cl)cc(Cl)c(O)c2n1`, the insulin secretion stimulation in experiment [1] was -0.8% (inactive). Further, in experiment [2], the viability decrease was -3.9% (inactive). Further, the tube area decrease in experiment [3] is 9.4% (inactive). In [4], the GLP1 secretion stimulation is 2% (inactive). Moreover, the inhibition of viability in experiment [5] was 2.45% (inactive). Moreover, the viability decrease (inhibition) in experiment [6] is 14.8% (inactive); in experiment [7], 3.5% (inactive). Further, the inhibition in experiment [8] is 6.51% (inactive). The red/green cell ratio (normalised) in [9] is 0.8 (inactive). For the same compound, the normalised cell number was 1.22 in experiment [9] (setting [10]) and 0.98 in experiment [9] (setting [11]).
